From PubChem BioAssay (NCI)
Compounds without any hit were thinned out: in the full panel of roughly 83,000, 20% have a hit.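 Each cell line was grown in a 96-well plate and treated with one concentration of compound for 48 hours. Values below 10 were considered active.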 Unmarked numbers belong to inactive results. The source made the active and inactive calls.

Legend:
Experiment in all cases: NCI-60 one-dose screen, 48 h (100 = growth as untreated, 0 = no growth, -100 = all killed)
Details in all cases: 10 µM unless noted
[1] = test system: NCI-H23 lung
[2] = test system: NCI-H226 lung
[3] = test system: NCI-H322M lung
[4] = test system: HOP-62 NSCLC
[5] = test system: NCI-H460 lung
[6] = test system: HOP-92 NSCLC
[7] = test system: NCI-H522 lung
[8] = test system: A549/ATCC NSCLC
[9] = test system: 786-0 renal
[10] = test system: COLO 205 colon

**Q.** With `Cc1ccc2nc(-c3c(N)n[nH]c3CCCO)[nH]c(=O)c2c1` as the compound, how does the growth [1] read?
**A.** 105%

**Q.** And the growth [2]?
**A.** 97.5%

**Q.** And the growth [3]?
**A.** 107%

**Q.** What about the growth [4] of the same compound?
**A.** 92.1%

**Q.** What about the growth [5] of the same compound?
**A.** 110%

**Q.** What about the growth [6] of the same compound?
**A.** 82.8%

**Q.** And the growth [7]?
**A.** 114%

**Q.** What about the growth [8] of the same compound?
**A.** 103%

**Q.** What about the growth [9] of the same compound?
**A.** 101%

**Q.** And the growth [10]?
**A.** 105%

**Q.** Which growth [1] does the source give for `O=C1C2=C(C(=O)c3c(O)ccc(O)c31)N(c1cccnc1)Cc1ccccc1O2` here?
**A.** -5.92% (active)

**Q.** And the growth [2]?
**A.** 19.2%

**Q.** What about the growth [3] of the same compound?
**A.** 23.9%

**Q.** What about the growth [4] of the same compound?
**A.** -3.72% (active)

**Q.** And the growth [5]?
**A.** 7.48% (active)

**Q.** What about the growth [6] of the same compound?
**A.** -89.9% (active)

**Q.** What about the growth [7] of the same compound?
**A.** -77.9% (active)

**Q.** And the growth [8]?
**A.** 31.6%

**Q.** What about the growth [9] of the same compound?
**A.** -86.7% (active)

**Q.** And the growth [10]?
**A.** -60.9% (active)

**Q.** How did the growth [1] turn out when `CCC(=O)Oc1ccc2c(c1)CC[C@@H]1[C@@H]2CC[C@]2(C)C[C@H](OC(=O)CC)C[C@@H]12` was run?
**A.** 79.1%

**Q.** And the growth [2]?
**A.** 99.9%

**Q.** What about the growth [3] of the same compound?
**A.** 92.6%

**Q.** What about the growth [4] of the same compound?
**A.** 64.1%

**Q.** And the growth [5]?
**A.** 62.6%

**Q.** What about the growth [6] of the same compound?
**A.** 62.8%

**Q.** And the growth [7]?
**A.** 32.1%

**Q.** What about the growth [8] of the same compound?
**A.** 71.5%

**Q.** What about the growth [9] of the same compound?
**A.** 67.9%

**Q.** What about the growth [10] of the same compound?
**A.** 118%

**Q.** With `CCNC(=O)CCCCC(=O)c1c(C)[nH]c(/C=C2\N=C(c3ccc[nH]3)C=C2OC)c1C` as the compound, how does the growth [1] read?
**A.** 35%

**Q.** And the growth [2]?
**A.** 65.7%

**Q.** What about the growth [3] of the same compound?
**A.** 37.9%

**Q.** What about the growth [4] of the same compound?
**A.** 42.7%

**Q.** What about the growth [5] of the same compound?
**A.** -65.1% (active)

**Q.** And the growth [6]?
**A.** -71.6% (active)

**Q.** What about the growth [7] of the same compound?
**A.** -91.7% (active)

**Q.** And the growth [8]?
**A.** 9.45% (active)

**Q.** What about the growth [9] of the same compound?
**A.** -51.9% (active)

**Q.** What about the growth [10] of the same compound?
**A.** 1.23% (active)

**Q.** With `COc1cc(C(=O)OCCCCCCCCCCC[P+](c2ccccc2)(c2ccccc2)c2ccccc2)ccc1O` as the compound, how does the growth [1] read?
**A.** -18.2% (active)

**Q.** What about the growth [2] of the same compound?
**A.** 27.9%

**Q.** And the growth [3]?
**A.** 1.65% (active)

**Q.** And the growth [4]?
**A.** -83.8% (active)

**Q.** And the growth [5]?
**A.** -10.6% (active)

**Q.** What about the growth [6] of the same compound?
**A.** -49.5% (active)

**Q.** And the growth [7]?
**A.** -50.3% (active)

**Q.** And the growth [8]?
**A.** -8.01% (active)

**Q.** What about the growth [9] of the same compound?
**A.** 5.62% (active)

**Q.** And the growth [10]?
**A.** -84.1% (active)

**Q.** Which results are given for `COc1ccc(/C=C/C(=O)c2ccc(NC(=O)CN3CCN(c4cc5c(cc4F)c(=O)c(C(=O)O)cn5C4CC4)CC3)cc2)cc1`?
**A.** growth [1]: 99.6%; growth [2]: 94.8%; growth [3]: 96.1%; growth [4]: 98.2%; growth [5]: 112%; growth [6]: 90.6%; growth [7]: 111%; growth [8]: 96.8%; growth [9]: 89.8%; growth [10]: 120%

**Q.** With `CC1Cc2c(N(C)C)ncnc2N(C)c2ccc(Cl)cc21` (stereo not given) as the compound, how does the growth [1] read?
**A.** 50.1%

**Q.** And the growth [2]?
**A.** 85.6%

**Q.** And the growth [3]?
**A.** 73.2%

**Q.** What about the growth [4] of the same compound?
**A.** 41.9%

**Q.** What about the growth [5] of the same compound?
**A.** 14.5%

**Q.** And the growth [6]?
**A.** 58%

**Q.** And the growth [7]?
**A.** 13.4%

**Q.** What about the growth [8] of the same compound?
**A.** 55.8%

**Q.** And the growth [9]?
**A.** 31.1%

**Q.** What about the growth [10] of the same compound?
**A.** 36%

**Q.** Which results are given for `CCN(CC)S(=O)(=O)c1ccc2[nH]c(=O)cc(C(=O)Nc3ccc(OC)cc3OC)c2c1`?
**A.** growth [1]: 97.8%; growth [2]: 100%; growth [3]: 116%; growth [4]: 105%; growth [5]: 123%; growth [6]: 77.8%; growth [7]: 105%; growth [8]: 110%; growth [9]: 107%; growth [10]: 110%

**Q.** `COc1cc(C(=O)N2CCN(C(=O)c3ccco3)CC2)c(N)cc1OCc1ccccc1` was tested. Which growth [1] did it give?
**A.** 111%

**Q.** And the growth [2]?
**A.** 88.4%

**Q.** And the growth [3]?
**A.** 91.3%

**Q.** And the growth [4]?
**A.** 94.6%

**Q.** And the growth [5]?
**A.** 113%

**Q.** And the growth [6]?
**A.** 61%

**Q.** And the growth [7]?
**A.** 84.4%

**Q.** What about the growth [8] of the same compound?
**A.** 93.3%

**Q.** What about the growth [9] of the same compound?
**A.** 95.6%

**Q.** What about the growth [10] of the same compound?
**A.** 125%

**Q.** With `Nc1c(C(=O)Nc2c(Cl)cccc2Cl)sc2nc3c(cc12)CCCCC3` as the compound, how does the growth [1] read?
**A.** 78.4%

**Q.** What about the growth [2] of the same compound?
**A.** 61.8%

**Q.** What about the growth [3] of the same compound?
**A.** 85.4%

**Q.** What about the growth [4] of the same compound?
**A.** 53.9%

**Q.** What about the growth [5] of the same compound?
**A.** 54.9%

**Q.** What about the growth [6] of the same compound?
**A.** 59.4%

**Q.** And the growth [7]?
**A.** 40.1%

**Q.** And the growth [8]?
**A.** 50.3%

**Q.** And the growth [9]?
**A.** 59.8%

**Q.** What about the growth [10] of the same compound?
**A.** 45.3%

**Q.** With `COc1ccc(C2SCC(=O)N2NC(=O)c2ccc(NC(=O)c3ccccn3)cc2)cc1OC` (stereo not given) as the compound, how does the growth [1] read?
**A.** 102%

**Q.** And the growth [2]?
**A.** 94.3%

**Q.** And the growth [3]?
**A.** 95.2%

**Q.** What about the growth [4] of the same compound?
**A.** 88.1%

**Q.** And the growth [5]?
**A.** 113%

**Q.** What about the growth [6] of the same compound?
**A.** 116%

**Q.** What about the growth [7] of the same compound?
**A.** 81.8%

**Q.** What about the growth [8] of the same compound?
**A.** 91.7%

**Q.** And the growth [9]?
**A.** 97.2%

**Q.** What about the growth [10] of the same compound?
**A.** 109%

**Q.** What does the source list for `COc1cccc(/C=C/C(=O)c2sc(Nc3ccc(O)cc3)nc2C)c1`?
**A.** growth [1]: 92.3%; growth [2]: 107%; growth [3]: 93.5%; growth [4]: 107%; growth [5]: 105%; growth [6]: 107%; growth [7]: 24.9%; growth [8]: 88.2%; growth [9]: 80.2%; growth [10]: 115%

**Q.** With `C[N+](C)(C)c1ccc(CC2c3ccccc3-c3ccccc32)cc1` as the compound, how does the growth [1] read?
**A.** 78.5%

**Q.** And the growth [2]?
**A.** 82.2%

**Q.** And the growth [3]?
**A.** 87.8%

**Q.** And the growth [4]?
**A.** 38.9%

**Q.** What about the growth [5] of the same compound?
**A.** 87.3%

**Q.** And the growth [6]?
**A.** 28.8%

**Q.** And the growth [7]?
**A.** 59.9%

**Q.** What about the growth [8] of the same compound?
**A.** 62%

**Q.** What about the growth [9] of the same compound?
**A.** 73.9%

**Q.** What about the growth [10] of the same compound?
**A.** 59.8%

**Q.** `CC(C)C(C(=O)CCN(C)C)c1ccc(Cl)cc1` (stereo not given) was tested. Which growth [1] did it give?
**A.** 103%

**Q.** What about the growth [2] of the same compound?
**A.** 94.9%

**Q.** And the growth [3]?
**A.** 99.3%

**Q.** And the growth [4]?
**A.** 98.4%

**Q.** What about the growth [5] of the same compound?
**A.** 104%

**Q.** What about the growth [6] of the same compound?
**A.** 96.8%

**Q.** And the growth [7]?
**A.** 74.2%

**Q.** What about the growth [8] of the same compound?
**A.** 61.6%

**Q.** What about the growth [9] of the same compound?
**A.** 102%

**Q.** What about the growth [10] of the same compound?
**A.** 106%
